# According to paper PMC5540273 (PLoS ONE, 2017):
# Legend:
# Details in all cases: concentration: 1 μM,replicates: in singlicate; n = 1
# NEK11 = tested on: NEK11
# NEK1 = tested on: NEK1
# NEK2 = tested on: NEK2
# NEK3 = tested on: NEK3
# NEK4 = tested on: NEK4
# NEK5 = tested on: NEK5
# NEK6 = tested on: NEK6
# NEK7 = tested on: NEK7
# NEK9 = tested on: NEK9
# NIK = tested on: T1, NIK
# T1 construct: gene MAP3K14
# NIM1 = tested on: T2, NIM1
# T2 construct: gene MGC42105
# NLK = tested on: NLK
# OSR1 = tested on: T3, OSR1
# T3 construct: gene OXSR1
# PAK1 = tested on: PAK1
# PAK2 = tested on: PAK2
# PAK3 = tested on: PAK3
# PAK4 = tested on: PAK4
# PAK6 = tested on: PAK6
# PCTK1 = tested on: T4, PCTK1
# T4 construct: gene CDK16
# PAK7 = tested on: PAK7
# 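Note: KINOMEscan kinase panel screen.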
Compound,%Inh (NEK11) [%],%Inh (NEK1) [%],%Inh (NEK2) [%],%Inh (NEK3) [%],%Inh (NEK4) [%],%Inh (NEK5) [%],%Inh (NEK6) [%],%Inh (NEK7) [%],%Inh (NEK9) [%],%Inh (NIK) [%],%Inh (NIM1) [%],%Inh (NLK) [%],%Inh (OSR1) [%],%Inh (PAK1) [%],%Inh (PAK2) [%],%Inh (PAK3) [%],%Inh (PAK4) [%],%Inh (PAK6) [%],%Inh (PCTK1) [%],%Inh (PAK7) [%]
CCN(CC)CCOc1ccc(Nc2ncc3cc(-c4c(Cl)cccc4Cl)c(=O)n(C)c3n2)cc1 [SB-601273],98.5,34,99.5,26,0,35,44,0,20,31,96.4,99.3,16,82,17,47,53,41,0,–
CNC(=O)c1ccccc1Sc1ccc2c(/C=C/c3ccccn3)n[nH]c2c1,0,0,5,32,0,11,0,26,1,0,8,100,0,9,8,0,2,10,–,40
Cl.Oc1cc(-c2nc(-c3ccccc3)[nH]c2-c2ccncc2)ccc1Cl [SB-386023],18,0,0,0,10,0,28,14,0,1,0,90,8,0,20,0,0,5,0,1
Cc1ccc(-n2nc(C(C)(C)C)cc2NC(=O)Nc2ccc(OCCN3CCOCC3)c3ccccc23)cc1 [GW839464],0,2,0,9,0,21,0,0,0,0,0,–,0,0,0,35,10,12,0,0
Cc1n[nH]c2ccc(-c3cc(OC[C@@H](N)Cc4ccccc4)cnc3-c3ccoc3)cc12.O=C(O)C(F)(F)F.O=C(O)C(F)(F)F [GSK507358],0,1,0,0,0,0,0,11,30,87,20,3,12,88,40,27,0,3,4,56
CN(C)CCOc1ccc(-c2cc(-c3c[nH]nc3-c3ccccn3)ccn2)cc1 [GW835314],25,0,3,33,0,0,10,8,11,44,10,0,0,0,0,24,0,90,3,4
Cc1occc1-c1nc(N)c(OC[C@@H](N)Cc2c[nH]c3ccccc23)cc1-c1cc2c(C)n[nH]c2cn1 [GSK1660450],0,46,6,0,0,29,0,100,67,78,74,17,13,97.8,86,75,0,11,10,9
CC(C)N1C(=O)Cc2cc(Nc3ncc(C(F)(F)F)c(NCc4cccc(S(C)(=O)=O)c4)n3)ccc21,0,0,0,37,0,1,0,12,2,0,51,0,5,8,0,19,7,6,0,25
CN(C)CC(O)COc1ccc(Nc2nccc(-c3cnn4nc(N5CCOCC5)ccc34)n2)cc1 (centres unmarked) [GW767488],47,44,14,96.1,37,0,64,86,55,0,51,11,54,17,34,4,25,30,97.6,9
Cc1cc2cn[nH]c2cc1-c1cccc2c(N)c(C(N)=O)nnc12,27,0,12,33,18,2,17,0,15,40,27,0,48,24,10,85,16,12,26,0
Nc1nc(Nc2ccccc2)cc(-c2ccc3c(N)n[nH]c3c2)n1 [GSK2225749],11,0,14,0,5,0,0,0,11,20,15,3,14,27,9,0,0,0,0,0
CC(C)Nc1cc(-c2ccc3c(N)n[nH]c3c2)nc(N)n1 [GSK2221681],0,0,0,1,7,4,0,0,1,0,0,0,0,34,26,0,0,0,0,0
C[C@H]1Oc2cc(cnc2N)-c2c(nn(C)c2C#N)CN(C)C(=O)c2ccc(F)cc21,0,0,22,29,0,0,0,28,3,3,0,5,0,8,9,36,14,2,0,11
O=C(NCCCN1CCOC1=O)c1cnc(NCc2cc(Cl)ccc2Cl)nc1NC1CCCC1,0,0,7,31,0,0,7,22,0,16,2,17,0,9,17,0,18,16,0,2
COc1ccc(C[C@@H](CN)NC(=O)c2cc(Br)c(-c3ccnc4[nH]ccc34)s2)cc1.Cl.Cl [GSK1389063],14,0,29,22,1,19,0,0,0,37,13,0,34,78,62,93.9,89,89,16,98.7
Cc1cc(C(=O)Nc2ccc(Oc3ccc4nc(NC(=O)C5CC5)cn4n3)cc2)nn1-c1ccccc1,0,1,10,0,0,0,10,0,0,0,0,2,0,0,0,3,0,15,0,0
C[C@@H]1CCN(C(=O)CC#N)C[C@@H]1N(C)c1ncnc2[nH]ccc12,0,0,19,23,0,0,0,9,0,0,7,12,0,0,0,1,0,0,0,0
O=C(NCCNc1ccnc(NCc2ccc(F)cc2)n1)c1cc2ccccc2s1 [GSK1379944],0,0,4,11,19,85,0,0,0,0,0,88,11,15,20,0,0,57,8,0
C[C@@H](Oc1cc(-c2cnn(C3CCNCC3)c2)cnc1N)c1c(Cl)ccc(F)c1Cl,0,0,0,24,20,0,14,35,26,0,8,0,36,12,9,0,12,0,25,0
